Reference: publication PMC4336329 (PLoS ONE, 2015)
The whole screen tested about 310,000 compounds, of which about 14,000 (4.5%) showed an effect of 50% or more. Effects have a minus sign here. Only a selection was taken, and strong results are over-represented in it overall.

Each compound was assayed against human ether-à-go-go-related gene (hERG) potassium channel (human, UniProt Q12809) (assay: primary screen, population patch clamp on CHO cells stably expressing hERG; higher = less effect of the substance).
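Note: peak tail current of the secondary pulse compared with the same well before compound.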

human ether-à-go-go-related gene (hERG) potassium channel, sequence (Q12809 whole entry, looked up): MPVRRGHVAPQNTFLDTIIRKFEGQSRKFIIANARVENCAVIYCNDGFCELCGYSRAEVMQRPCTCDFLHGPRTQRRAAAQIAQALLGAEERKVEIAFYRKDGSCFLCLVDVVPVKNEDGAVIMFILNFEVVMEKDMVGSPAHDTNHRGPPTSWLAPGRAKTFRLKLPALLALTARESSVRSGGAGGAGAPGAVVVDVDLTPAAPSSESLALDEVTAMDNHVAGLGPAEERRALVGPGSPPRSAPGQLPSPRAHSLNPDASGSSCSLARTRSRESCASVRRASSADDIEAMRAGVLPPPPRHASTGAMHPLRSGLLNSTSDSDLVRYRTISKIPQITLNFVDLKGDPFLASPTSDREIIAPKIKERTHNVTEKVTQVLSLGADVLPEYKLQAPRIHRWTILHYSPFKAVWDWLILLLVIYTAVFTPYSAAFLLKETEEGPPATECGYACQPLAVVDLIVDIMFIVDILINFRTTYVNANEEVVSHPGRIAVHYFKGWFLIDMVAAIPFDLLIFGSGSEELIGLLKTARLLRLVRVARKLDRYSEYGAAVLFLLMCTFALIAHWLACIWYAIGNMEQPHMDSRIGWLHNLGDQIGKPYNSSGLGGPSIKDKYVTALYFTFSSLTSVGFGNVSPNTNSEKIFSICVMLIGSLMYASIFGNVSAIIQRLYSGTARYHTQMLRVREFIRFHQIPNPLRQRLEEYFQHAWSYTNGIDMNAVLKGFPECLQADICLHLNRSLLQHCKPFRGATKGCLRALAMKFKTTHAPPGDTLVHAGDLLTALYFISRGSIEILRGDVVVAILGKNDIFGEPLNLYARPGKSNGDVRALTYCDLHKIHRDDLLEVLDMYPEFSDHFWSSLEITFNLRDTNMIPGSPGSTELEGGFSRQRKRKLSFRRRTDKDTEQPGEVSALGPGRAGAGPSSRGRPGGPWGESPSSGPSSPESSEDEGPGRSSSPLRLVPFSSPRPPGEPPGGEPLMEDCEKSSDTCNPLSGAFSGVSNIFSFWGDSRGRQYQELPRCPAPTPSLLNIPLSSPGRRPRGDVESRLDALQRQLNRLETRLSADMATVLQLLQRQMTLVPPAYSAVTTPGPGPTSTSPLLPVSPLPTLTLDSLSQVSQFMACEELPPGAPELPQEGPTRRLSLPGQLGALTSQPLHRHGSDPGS

SMILES	hERG current change (%, negative = inhibition) at 10uM [%]
COC(=O)C1=C(c2ccc(-c3ccccc3)c(F)c2)C[C@@H]2CC[C@H]1N2C(=O)NC(C)C	-16.8
COCCn1c(SCC(=O)Nc2ccc(N3CCOCC3)cc2)nc2ccccc21	-4.58
C/C=C/c1ccc(OCCCNC2CCCC2)c(OC)c1.O=C(O)C(=O)O	-57.6
CN(Cc1cccnc1)C(=O)CNC(=O)c1ccc(Cl)cc1Cl	-17.2
CCCC(=O)N1CCN(C2=NS(=O)(=O)c3ccccc32)CC1	-3
CC1Cc2cc(/C(O)=C3\C(=O)C(=O)N(CCN(C)C)C3c3ccccc3F)ccc2O1 (stereo not drawn)	2.94
Cc1cc(N2CC(C)OC(C)C2)n2cc(-c3ccccc3)nc2n1 (stereo not drawn)	-61.7
CN(C)S(=O)(=O)Oc1ccc(Cl)cc1C(=O)Nc1ccc(F)cc1F	-3.01
O=C(Nc1nccs1)c1cc2c(s1)-c1ccccc1OC2	16.2
O=C(Cn1nnc(-c2ccccc2)n1)NNC(=O)c1ccc(Br)cc1	17.6
Cc1c(Cl)ccc(S(=O)(=O)Nc2cccnc2)c1Cl	13.6
CCOCC(=O)Nc1ccc2c(c1)OCCO2	19.6
O=C(CN1CCN(Cc2ccc3c(c2)OCO3)CC1)Nc1ccc(F)cc1	-81.7
COc1cc2c(cc1NC(=O)C(C)OC(=O)C1CC(=O)N(Cc3ccco3)C1)oc1ccccc12 (stereo not drawn)	-1.77
CCC(=O)NC(=S)Nc1ccc(N2CCOCC2)cc1	-2.62
CCCN1CCC(=O)N([C@H](CSc2ccccc2)CC(C)C)CC1	-66.4
Cl.O=C(CN1CCCCC1)Nc1cccc(Cl)c1	-28.8
COc1cc(CN2CCN(c3ccccc3F)CC2)c([N+](=O)[O-])cc1OC	-27.4
O=C(OCCCOC(=O)c1ccc(O)cc1)c1ccc(O)cc1	-17.3
C[n+]1ccc(C(=O)N/N=C/c2ccco2)cc1.[I-]	26.7
CN1CCC(=O)N([C@H](CC#N)c2ccccc2)CC1	16.2

SMILES	hERG current change (%, negative = inhibition) at 10uM [%]
O=C(C1=C[C@@H](C2CCCCC2)C[C@@H](OCc2ccc(CO)cc2)O1)N1CCN(Cc2ccc3c(c2)OCO3)CC1	4.46
CC1CCC(NC(=O)C2CCN(c3c4c(nc5ncnn35)CCC4)CC2)CC1 (stereo not drawn)	-19.3
Br.CCCCCCCCCCn1ccc(=N)cc1	-72.9
COc1ccc(S(=O)(=O)N2CCOCC2)cc1NC(=O)COC(=O)C1CCC1	-6.23
CN(CC(=O)Nc1ccccc1Cl)C(=O)COC(=O)CN1C(=O)NC2(CCCC2)C1=O	9.31
O=[N+]([O-])c1ccc(Sc2nccn2Cc2ccccc2)cc1	-59.5
CC(CNC(=O)CCc1nnc2ccc(N3CCC4(CC3)OCCO4)nn12)c1ccccc1 (stereo not drawn)	-0.296
CCOC(=O)C1(CC2CCCCO2)CCN(Cc2cc(F)ccc2-n2cccn2)CC1 (stereo not drawn)	-57.1
COc1ccc(C2(O)CCN(CCCCOc3ccccc3)CC2)cc1	-70.6
O=C(COc1ccccc1)N1CCN(C2CCCC2)CC1.O=C(O)C(=O)O	-13.2
COc1ccc(CCN(C)C(=S)NC(=O)c2ccc(F)cc2Cl)cc1OC	-20.4
CN(Cc1cccc(C(F)(F)F)c1)C(=O)C1CCC(=O)N(CC2CCCCC2)C1 (stereo not drawn)	-6.77
O=C(CSc1nnnn1C1CCCCC1)NNC(=O)c1ccco1	11.3
COc1cc(/C=N/NC(=O)COc2ccccc2[N+](=O)[O-])ccc1OC(=O)c1ccco1	-1.29
Brc1ccc(CSc2nnc(-c3ccccn3)n2Cc2ccco2)cc1	-16.8
Cn1c(C(=O)NCCN2CCc3ccccc3C2)cc2c(=O)n(C)c3ccccc3c21	-11.8
C=CCOc1ccccc1CN1CCC(Oc2ccc(C(=O)N3CCCC3)cc2)CC1	-41.8
Cc1ccc(NC(=O)c2ccc(Oc3ncccn3)cc2)cc1	12.2
Cc1cc(C)c2nc(N(CCCN(C)C)C(=O)C3=COCCO3)sc2c1.Cl	-65.9
Cc1ccccc1S(=O)(=O)Cc1ccc(C(=O)N2CCN(c3ccccc3F)CC2)o1	-40.7
C[C@@H](NC(=O)c1nc[nH]c1C(=O)NCc1ccc(CNC(=O)OC(C)(C)C)cc1)c1ccccc1	6.47

SMILES	hERG current change (%, negative = inhibition) at 10uM [%]
COc1ccc2c(c1)c(C(=O)N/N=C/c1ccc(Br)cc1)c(C)n2C	-64.1
CCOC(=O)C1(Cc2cccc(OC)c2)CCN(Cc2cccc(OC)c2O)CC1	-66
CCOC(=O)c1c(NC(=O)CSc2nc3c(c(=O)n(C)c(=O)n3C)n2C(C)C)sc(C)c1C	-0.527
O=C(NC1CCN(C(=S)NCc2ccco2)CC1)NC12CC3CC(CC(C3)C1)C2	5.73
COC(=O)CSc1nc2c(c(=O)n(C)c(=O)n2C)n1CCC(C)C	-5.54
CC(C)C(=O)Nc1ncc(Cc2ccc(Cl)cc2)s1	6.53
O=C1CCCC2=C1C(c1ccccc1)n1c(s/c(=C/c3cccc(F)c3)c1=O)=N2 (stereo not drawn)	16
CCC(C)(C)NC(=O)CN(C(=O)CNS(=O)(=O)c1ccccc1)c1ccc2c(c1)OCCO2	6.92
CCCCCCCN=CC1=C(O)CC(c2ccccc2)CC1=O (stereo not drawn)	-6.52
Cc1nn(Cc2ccc(Cl)cc2)c(C)c1NC(=O)c1cc(C(C)C)on1	5.88
OC1(c2ccc(Cl)cc2)CCN(Cc2c[nH]c3ccccc23)CC1	-63.7
CN1CCN(c2ccc(N)c(N3CCN(C)CC3)c2)CC1	13.4
Cn1c2ccccc2c2c(C(=O)O)cn(C3CCCC3)c(=O)c21	7.78
CCn1cc(C(=O)N2CC(C)CC(C)C2)c(=O)c2cc(S(=O)(=O)N3CCCC3)ccc21 (stereo not drawn)	6.81
O=C(NCCCn1ccnc1)c1cc(-c2cccnc2)nc2ccc(Br)cc12	-45.1
CCc1ccc(CN(C(=O)COc2c(C)cccc2C)C2CCS(=O)(=O)C2)cc1 (stereo not drawn)	-12.2
CC(Nc1nc(N2CCCCC2)nc2ccccc12)c1ccccc1 (stereo not drawn)	-63.6
CC(=O)Nc1nc(C)c(CCCOc2ccc([N+](=O)[O-])cc2)c(=O)[nH]1	0.762
O=C(c1cccc(F)c1)N1CCN(S(=O)(=O)c2ccccc2)CC1	0.349
CSc1sc(C(=O)N2CCc3ccccc32)cc1S(=O)(=O)C(C)C	14.2
Cc1ccc(S(=O)(=O)N(CC(=O)NCc2ccccn2)c2ccc(Cl)cc2)cc1	-29.7

SMILES	hERG current change (%, negative = inhibition) at 10uM [%]
Cc1ccccc1OCCC(=O)OCC(=O)NCCc1ccccc1	-0.876
COc1ccc(-c2nnc3ccc(SCC(=O)N4CCCC4)nn23)cc1	-15.2
CCCCn1c(N)c(C(=O)OCCOC)c2nc3ccccc3nc21	-42.4
Cc1c2cnn(CC(=O)N3CCC4(CC3)OCCO4)c(=O)c2c(C)n1Cc1cccc(Cl)c1	1.18
CC(=O)n1cc([C@H]2C=C(C(=O)N3CCN(Cc4ccccc4)CC3)O[C@@H](OCc3ccc(CO)cc3)C2)c2ccccc21	-24
CCOc1cccc2cc(-c3csc(NC(=O)CCC(=O)NCCCN4CCC(C)CC4)n3)c(=O)oc12	-44.6
CCc1cccc(NC(=O)c2cccc(S(=O)(=O)N3CCN(C)CC3)c2)c1	-53.9
CCc1c(C)nc2ncnn2c1N1CCCC(C(=O)Nc2ccc(NC(C)=O)cc2)C1 (stereo not drawn)	14.2
CCOC(=O)C(C)On1c(-n2nc(C)cc2C)nc2ccccc2c1=O (stereo not drawn)	9.29
OC(CN1CCN(c2ccc(F)cc2)CC1)c1ccc(Cl)cc1 (stereo not drawn)	-37.9
CCCCC(=O)Nc1nc(C)c(-c2csc(Nc3cc(OC)ccc3OC)n2)s1	5.95
Cc1ccc(-n2nnnc2SCC(=O)N2CCCCC2)cc1	-3.3
COC(=O)[C@H]1[C@H]2C[C@@H]3c4[nH]c5cc(OC)ccc5c4CCN3C[C@H]2C[C@@H](OC(=O)c2cc(OC)c(OC)c(OC)c2)[C@@H]1OC	-12.4
Cc1cccc(C(C)Nc2ccc([N+](=O)[O-])cn2)c1 (stereo not drawn)	-68.9
CCOC(=O)C1CCCN(S(=O)(=O)c2ccc(-n3cnnn3)c(C)c2)C1 (stereo not drawn)	-11.3
c1ccc2sc(-c3ccc4c(c3)OCO4)nc2c1	-3.16
COc1cccc(CNCCO)c1OCc1ccc(Cl)cc1.Cl	-18
O=C(CCCNC(=O)/C(=C/c1ccccc1F)NC(=O)c1ccccc1)OCc1ccccc1	-5.02
